The list is not random: actives were taken first. Their share in the collection is about 9.2%.
FLuc counter = inhibits or activates purified firefly luciferase, miR-21 counter-screen. P08659. purified FLuc, Km substrates, luminescence inhibition. Potency, µM (series often up to 57.5 µM), most hits filed as inhibitors. 6.9% of 360,000 active. AID 588342; note: nearly all actives have a fitted effect of over 55% in size
Target sequence (P08659 whole entry, looked up): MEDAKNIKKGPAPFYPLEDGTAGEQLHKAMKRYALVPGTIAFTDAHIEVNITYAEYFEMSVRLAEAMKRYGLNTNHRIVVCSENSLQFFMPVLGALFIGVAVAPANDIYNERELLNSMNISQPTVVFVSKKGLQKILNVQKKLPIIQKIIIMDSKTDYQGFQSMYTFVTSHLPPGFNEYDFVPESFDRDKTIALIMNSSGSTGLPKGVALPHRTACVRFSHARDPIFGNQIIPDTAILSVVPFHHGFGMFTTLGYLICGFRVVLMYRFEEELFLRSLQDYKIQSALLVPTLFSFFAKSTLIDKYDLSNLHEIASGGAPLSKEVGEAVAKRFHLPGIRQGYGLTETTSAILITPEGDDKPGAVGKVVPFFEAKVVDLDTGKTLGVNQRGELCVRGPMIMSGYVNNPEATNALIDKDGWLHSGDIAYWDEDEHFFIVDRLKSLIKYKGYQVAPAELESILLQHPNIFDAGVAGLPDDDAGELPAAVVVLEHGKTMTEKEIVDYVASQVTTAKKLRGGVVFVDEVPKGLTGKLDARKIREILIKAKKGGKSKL
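Biochemical qHTS of compounds, final roughly 60 µM downward over six points, against 10 nM purified firefly luciferase using Km concentrations of substrates (10 uM D-luciferin, 10 uM ATP) in Tris acetate pH 7.5 buffer; luminescence output.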
NPC1 prom act = activators of NPC1 promoter; Huh7 NPC1 promoter luciferase reporter, 24 h; Potency, µM (highest dose often 9.22 µM), most hits filed as activators; 2.4% of 320,000 active; AID 485313; note: nearly all actives have a fitted effect of over 60% in size
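Quantitative HTS used a cell-based reporter: Huh7 cells stably bearing the NPC1 promoter upstream of luciferase were treated with compounds for 24 h, and promoter activation was read as luminescence.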
ELG1 genotox = inducers of genotoxicity in HEK293T ELG1-luciferase cells | HEK293T ELG1-luciferase reporter, luminescence, 16 h | Potency, µM (highest dose often 46 µM), actives largely listed as activators | 1.3% of 330,000 active | AID 504466; note: nearly all actives have a fitted effect of over 60% in size
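DMSO vehicle served as control against compound-treated ELG1-luciferase HEK293T cells; exposure lasted 16 hr at 37 °C and 5% CO2, followed by ONE-Glo luminescence detection after 30 min.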
ELG1 repair inh = ELG1-dependent DNA repair inhibition; Potency, µM (highest dose often 46.1 µM), actives largely listed as inhibitors; 2.3% of 330,000 active; HEK293T ELG1-luciferase reporter, luminescence, 16 h; DNA damage induced by 5-fluorouridine; note: nearly all actives have a fitted effect of over 55% in size
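HEK293T cells expressing luciferase-tagged ELG1 (2,000/well) received 5-Fluorouridine plus compound or DMSO for 16 hr at 37 °C. Luciferase was read by ONE-Glo luminescence after 30 min at room temperature.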
Rab9 promoter act = Rab9 promoter activation | Huh7 Rab9 promoter-luciferase reporter, luminescence, 24 h | Potency, µM (doses to about 9.22 µM), actives largely listed as activators | 2.8% of 320,000 active | AID 485297; note: nearly all actives have a fitted effect of over 60% in size
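Quantitative HTS format; Huh7 Rab9-luciferase reporter cells (1500/well) receive compound 2 h post-plating, incubate 24 h at 37 °C, then get luciferase reagent for 10 min before luminescence reading.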
SMN2 splice up = enhancers of SMN2 splice variant expression; HEK293 SMN2-luciferase splicing reporter, luminescence, 30-36 h; Potency, µM (highest dose often 46.1 µM), actives largely listed as activators; 2.8% of 210,000 active; AID 1458; note: nearly all actives have a fitted effect of over 55% in size
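HEK293 cells carry an SMN2 minigene-luciferase reporter in which exon 7 inclusion puts luciferase in frame. Cells were seeded at 2000 cells/well, attached for 10-12 hours, then exposed to compounds for 30-36 hours at 37C before ONE-Glo luminescence.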
A number is an active result; - = inactive; ? = inconclusive; . = no result given. Calls come from the whole dose curve; as a rule, active = well fitted curve in the direction sought with a large enough effect; inconclusive = small, poorly fitted or top-dose-only effect, or another doubt; inactive = no such curve, though single readings can be large; an effect the other way counts as inactive or inconclusive.

SMILES | FLuc counter | NPC1 prom act | ELG1 genotox | ELG1 repair inh | Rab9 promoter act | SMN2 splice up
CCOc1ccc(CNC(=O)C2CCCN(c3nc4c(C)cc(C)cc4s3)C2)cc1 (stereo not given) | - | . | . | . | . | -
Cc1ccc(C)c(N2CCN(C(=O)C3CCN(c4nc(-c5ccc(C(C)C)cc5)no4)CC3)CC2)c1 | 12µM | . | . | . | . | .
Cn1c(SCC(=O)NNC(=O)c2ccc(Cl)cc2)nnc1-c1cccnc1 | - | - | - | - | - | -
Cc1cccc(/C=C(\C#N)C(=O)Nc2ccccn2)c1 | ? | - | - | - | - | .
Cc1c(C(=O)O)c(C(=O)O)c2n1CCS2 | - | - | - | ? | - | .
COC(=O)c1c(NC(=O)CCCOc2ccc(C(C)(C)C)cc2)sc2c1C(C(=O)OC)CC2 (stereo not given) | ? | . | . | . | . | -
O=C(Cn1cc(SCc2c(F)cccc2Cl)c2ccccc21)N1CCCC1 | 16.9µM | . | . | . | . | .
CSC1=NNC(c2ccc(C(C)(C)C)cc2)=NN1 | 12µM | ? | - | ? | ? | .
O=C(Cc1ccccc1F)Nc1ccc2c(c1)CCC2 | 7.6µM | 2µM | 15µM | ? | 3.2µM | .
Cc1noc(/C=C/c2ccco2)c1S(=O)(=O)N1CCC(C(=O)Nc2ccc(F)c(Cl)c2)CC1 | - | . | . | . | . | -
O=CN1CCN(C(=O)c2ccc([N+](=O)[O-])cc2)CC1 | - | - | - | - | - | -
CCCn1nc(C(=O)Nc2nc(-c3ccccn3)cs2)c2ccccc2c1=O | - | - | - | 7.3µM | - | .
Cc1ccc(NC(=O)c2cc(-c3ccco3)nc3ccccc23)cc1S(=O)(=O)N1CCOCC1 | ? | - | - | ? | - | -
O=C(NC1CCCC1)c1ccc(CS(=O)(=O)Cc2ccccc2F)o1 | - | - | - | ? | - | .
COc1ccc(-c2cc(C(F)(F)F)n3nc(C(=O)Nc4sc5c(c4C#N)CCC(C)C5)cc3n2)cc1OC (stereo not given) | - | . | . | . | . | -
COc1ccc(NC(=O)Nc2cccnc2)cc1 | 16.9µM | - | - | ? | - | -
N#CCCCSc1nnc(CSc2nc3ccccc3s2)n1-c1ccccc1 | - | - | - | ? | - | -
CN(C)c1ccc(C=Nc2ccccc2)cc1 | 0.43µM | - | - | ? | - | -
Cc1cccc(/N=C/c2c(O)c3ccccc3oc2=O)n1 | 5.36µM | - | - | - | - | -
O=C(NC(Cc1cc(=O)[nH]c2ccccc12)C(=O)O)c1ccc(Cl)cc1 (stereo not given) | . | . | . | . | . | -
O=C(NC1CCCCC1)C(=O)c1c[nH]c2ccccc12 | 11µM | ? | 15µM | ? | 3.2µM | .
Cc1nc(NC(=O)CC(C)C)sc1-c1csc(Nc2ccc(Cl)cc2)n1 | ? | - | - | 23.1µM | - | -
C=CCNC(=O)NC(=O)COC(=O)/C(C#N)=C/c1ccc(OC)cc1 | - | - | - | - | - | -
Clc1ccc(Cn2c(/C=C/c3ccco3)nc3ccccc32)cc1 | 10.7µM | ? | - | ? | 3.55µM | -
Cc1ccnc(SCCn2c(N3CCN(Cc4ccccc4)CC3)nc3c2c(=O)[nH]c(=O)n3C)n1 | - | - | - | 9.2µM | - | -
SMILES | FLuc counter | NPC1 prom act | ELG1 genotox | ELG1 repair inh | Rab9 promoter act | SMN2 splice up
COc1ccc(-c2noc(CNC(=O)c3ccc4c(c3)OCO4)n2)cc1OC | - | - | - | - | - | .
CC(C)CN1C(=O)c2ccc(C(=O)Nc3ccccc3C(=O)O)cc2C1=O | 3µM | 2.5µM | ? | ? | 4.5µM | .
COc1ccc(OCCSc2ncn[nH]2)cc1 | 13µM | ? | - | ? | ? | .
CC1CCC2=NN(C(=O)c3ccco3)C(O)(C(F)(F)F)C2C1 (stereo not given) | ? | - | - | - | - | -
C/C(=N\NC(=O)c1cc2ccccc2cc1O)c1cccs1 | 3.8µM | 0.56µM | ? | ? | 0.63µM | .
CCOC(=O)Cc1csc(NC(=O)c2ccc(F)cc2)n1 | ? | - | - | ? | - | .
CC(NC(=O)C1CCN(S(=O)(=O)c2ccc3c(c2)NC(=O)CO3)CC1)c1ccccc1 (stereo not given) | - | - | - | - | - | .
O=C(ONC1=NCCCCC1)c1ccc([N+](=O)[O-])cc1 | - | - | - | - | - | -
COc1cc(C=O)ccc1OCCOc1ccccc1[N+](=O)[O-] | 21µM | - | - | ? | - | -
O=C(NCc1ccco1)c1sc2ccccc2c1Cl | 21.3µM | - | ? | ? | ? | ?
CN1CCC(N(C)C(=O)c2ccc(Cl)c(S(=O)(=O)N3CCOCC3)c2)CC1 | - | - | - | - | - | .
Cn1c(SCC(=O)NCC2CCCO2)nc2c(c1=O)SCC2 (stereo not given) | - | - | - | - | - | .
CCOc1ccc(CCNC(=O)CCCc2nnc3n(CC)c(=O)c4sccc4n23)cc1 | - | . | . | . | . | .
CC(C)(C)c1ccc(C(=O)Nc2ccc(C=C(C#N)C#N)cc2)cc1 | 4.8µM | ? | ? | ? | 0.5µM | ?
c1ccc(-c2cc(-c3nn4c(-c5ccco5)nnc4s3)c3ccccc3n2)cc1 | - | - | - | 21µM | - | -
COc1cc(CNC(=O)c2cnc(C)cn2)cc(OC)c1 | - | - | - | - | - | .

Compound activity deposited in PubChem BioAssay by National Center for Advancing Translational Sciences (NCATS).
